Laboratory results: PubChem BioAssay AID2314 (National Center for Advancing Translational Sciences (NCATS), 2010)
The whole screen tested about 300,000 compounds, of which about 37,000 (12%) were called active. The sample as a whole holds a higher share of actives than the screen did. Values without a mark were called inactive. No stated cut-off is given here; in the data, active means max response mostly above about 13% (no sharp cut-off); inactive means mostly below about 14%.

Experiment: Cycloheximide Counterscreen for Small Molecule Inhibitors of Shiga Toxin; further: read at 38.3 µM for the half of the compounds with a filed dose; 0% is about no effect
Conditions: cell reporter, cycloheximide protein synthesis inhibition counterscreen; active compounds read high

Row | Structure (SMILES) | max response
1 | O=C(N/N=C/c1c(O)n(C2CC2)c(=S)[nH]c1=O)c1ccccc1Cl | 19.5% (active)
2 | Cc1ccc2c(c1)c1ncn(Cc3ccc(F)cc3)c(=O)c1n2C | -2.24%
3 | O=C(c1cc2cc(Br)cc(Br)c2oc1=O)N1CCOCC1 | 0.493%
4 | O=C(Cc1c(F)cccc1Cl)Nc1ncc([N+](=O)[O-])s1 | 32.7% (active)
5 | Cc1ccc(C(C)(C)C)c(OCCCCN2CCCC2)c1 | -1.44%
6 | CNC(=O)c1ccc2nc(NC(C)=O)sc2c1 | 38% (active)
7 | CCOc1cc(NC(=S)NCCCOC)c(OCC)cc1NC(=O)c1ccco1 | 2.79%
8 | O=C(NCc1ccco1)c1ccc(Cn2c(=O)c3sccc3n(Cc3ccc(F)cc3)c2=O)cc1 | 0.924%
9 | COc1ccc(C(O)(C2CCCCC2)C(CN2CCCC2)c2ccccc2)cc1 (stereo not given) | -2.99%
10 | COc1cccc(NC(=O)CCc2nnc3ccc(N4CCC(C)CC4)nn23)c1 | -5.83%
11 | CN(CCOc1ccccc1)Cc1nc2cc(Cl)ccc2c(=O)[nH]1 | 2.21%
12 | Cc1cccc(-c2noc(-c3ccc(F)cc3)n2)c1 | 70.7% (active)
13 | C/C(=N\NC(=O)CNC(=O)C(c1ccccc1)c1ccccc1)c1ccc(C)cc1 | -6.41%
14 | O=C(c1cccc(N2CCCC2=O)c1)N1CCOCC1 | -1.05%
15 | Cc1n[nH]c(=O)n1-c1ccc(Oc2ccccc2)cc1 | 16.2% (active)
16 | COc1cc(CO)c(C2(CO)CCCC2)cc1OC | -4.97%
17 | CC(C)CN(C(=O)c1cccc(S(=O)(=O)N2CCCCC2)c1)C1CCS(=O)(=O)C1 (stereo not given) | -3.21%
18 | S=C(Nc1cccc(Cl)c1)Nc1ccc2c(c1)OCCO2 | 42.2% (active)
19 | COc1ccc(OC)c(NC(=O)CSc2nc(-c3ccccc3)cc(=O)[nH]2)c1 | -6.47%
20 | O=C(Nc1ccc(Cl)cc1)c1cccc(OC(=S)N2CCOCC2)c1 | 21.3%
21 | Cc1nc2sccn2c(=O)c1S(=O)(=O)NCCc1ccccc1 | -3.53%
22 | COc1ccc(C(=O)Nc2ccc(CN3CCOCC3)cc2)cc1 | 21.3%
23 | O=C(NC1CCCCC1)C1c2ccccc2C(=O)N1Cc1ccco1 (stereo not given) | 0.684%
24 | Cc1onc(C(=O)NCc2ccc(F)cc2)c1[N+](=O)[O-] | 4.59%

Row | Structure (SMILES) | max response
25 | O=C(/C=C/c1ccc(F)cc1)NCCNC(=O)/C=C/c1ccc(F)cc1 | -1.57%
26 | Cc1cc(C(=O)NNC(=S)Nc2ccccc2C)cs1 | 34.5% (active)
27 | Cc1[nH]c2ccccc2c1/C=N/NC(=O)CNC(=O)c1ccc2c(c1)OCO2 | -0.0106%
28 | COc1ccc(C(=O)Nc2sc(C)c(C)c2CN2CCOCC2)cc1 | 80% (active)
29 | CC(=O)Cc1nsc(NC(=O)c2ccc(COc3ccc(C)cc3)o2)n1 | 4.45%
30 | Cc1ccc(Nc2ncnc3c2cnn3C)c(C)c1 | 1.06%
31 | Cc1onc(-c2ccccc2Cl)c1C(=O)NCCn1ccc2ccccc21 | -2.37%
32 | COc1ccc(OC)c(CNC(=O)CCc2nc(-c3cccs3)no2)c1 | -2.6%
33 | COc1cccc(NC(=O)Cn2c3ccc(F)cc3c3nc4n(c(=O)c32)CCS4)c1 | 4.56%
34 | O=C(O)c1ccc(NC(=O)c2ccc(COc3ccc(Cl)cc3)o2)cc1 | 2.26%
35 | O=S(=O)(NCCc1ccncc1)c1ccccc1 | -2.7%
36 | CC(C)(C)c1ccc(OC(=O)N2CCCCC2)cc1 | 54.1% (active)
37 | CCn1nccc1C(=O)Nc1ccc(S(=O)(=O)NC23CC4CC(CC(C4)C2)C3)cc1 | 9.31%
38 | CC(=O)c1ccc(-c2nnc(CCC(=O)N(C)Cc3cnc4ccccn34)o2)s1 | 8.64%
39 | C=CCN(C(=O)Cn1ncc2c1-c1cc(C)ccc1OC2)c1ccccc1 | -3.22%
40 | O=C(CCCOc1ccccc1)NCc1ccco1 | 8.48%
41 | COCc1c(C(=O)N/N=C/C2CC=CCC2)nnn1-c1nonc1N (stereo not given) | 1.58%
42 | CCOC(=O)c1c(-c2ccc(-c3ccccc3)cc2)csc1NC(=O)CCC(=O)O | -2.27%
43 | O=C(CCN1C(=O)[C@@H]2Cc3ccccc3CN2C1=O)NCCc1ccccc1 | -1.26%
44 | Cc1nc(Nc2ccccc2F)c2nnn(Cc3ccccc3Cl)c2n1 | -1.8%
45 | Cc1cc(N2CCN(c3ccc(F)cc3)CC2)n2ncnc2n1 | 1.63%
46 | Cc1cc(N/N=C/c2ccccc2F)c2ccccc2n1 | -1.58%
47 | Cc1ccc(C)c(C(=O)N2CCC(n3nccc3NC(=O)C3CC3)CC2)c1 | -2.23%
48 | O=C(O)C1CCCN1S(=O)(=O)c1ccc(Br)cc1 (stereo not given) | -3.32%

Row | Structure (SMILES) | max response
49 | CN1C(=O)/C(=C/C=C2\SCCN2C)OC1=S | 37.4% (active)
50 | O=C(COC(=O)CNC(=O)c1ccccc1F)NCC(F)(F)F | -1.02%
51 | Cn1cnc(S(=O)(=O)Nc2ccc3c(c2)OCCO3)c1 | -2.48%
52 | Oc1ccc(Br)cc1/C=N/Nc1ccccn1 | 41.6% (active)
53 | Cc1cc(C)cc(NC(=O)C2CCN(c3nc(C)cc(C)n3)CC2)c1 | -2.08%
54 | CCC/C=C(\CCC)C(NC(=O)Cc1ccccc1)c1ccc(C(=O)OC)cc1 (stereo not given) | -2.68%
55 | O=C(COC(=O)c1ccc(N2CCCC2=O)cc1)c1ccc(OC(F)F)cc1 | 2.45%
56 | O=C(CC(c1ccccc1)c1ccccc1)NCC(O)c1ccc([N+](=O)[O-])cc1 (stereo not given) | -4.98%
57 | CCCCCCC12CCC(C(=O)O)(CC1)CC2 | -3.19%
58 | COc1cccc(CSc2nc3nc(C)cc(C)n3n2)c1 | 3.55%
59 | COc1ccc(-n2cnnc2SCC(=O)Nc2cccc([N+](=O)[O-])c2)cc1 | -4.87%
60 | Oc1ccc(Cl)cc1C1C=C(c2ccc3c(c2)OCO3)NC(c2ccc(F)c(Br)c2)N1 (stereo not given) | 50.7% (active)
61 | CCCCOC(=O)Nc1nnc(CC(=O)NCc2ccccc2)s1 | -2.89%
62 | CN(C)c1ccnc2sc3c(=O)n(Cc4ccccc4)cnc3c12 | -5.28%
63 | Cc1ccc(NC(=O)COc2ccc(/C=N\NC(=O)c3cccnc3)cc2)cc1C | 12.4%
64 | Cn1c(=O)c2sccc2n(Cc2ccc(Br)cc2)c1=O | -2.03%
65 | Cc1cccc(NC(=S)NC(=O)c2ccc(Br)o2)c1 | 34.5% (active)
66 | COc1ccc(-c2nn(-c3ccccc3)cc2/C=N/Nc2ccccn2)cc1OC | 14.8% (active)
67 | COc1ccc(NC(=O)[C@H](NC(=O)[C@@H]2Cc3ccccc3CN2)c2ccccc2)cc1 | -1.13%
68 | O=C(Nc1ccccc1)c1cccnc1Nc1ccccc1 | 15%
69 | COc1cc(-c2nnn(CC(=O)NCc3ccccc3)n2)cc(OC)c1OC | -0.552%
70 | Cc1ccc(C)c(NC(=O)CCC(=O)NNC(=O)c2cccs2)c1 | 5.25%
71 | COc1ccc2c(-c3ccccc3)cc(SCC(=O)N(C)C3CCS(=O)(=O)C3)nc2c1 (stereo not given) | -1.72%
72 | CCOC(=O)c1cc2c(nc1NC(=S)Nc1ccccc1)CC(C)(CC)OC2 (stereo not given) | -1.51%

Row | Structure (SMILES) | max response
73 | Cc1nc2ccccc2n1CC(O)c1ccccc1 (stereo not given) | -1.62%
74 | COc1cc(/C=N/NC(=O)c2ccccc2)ccc1OS(=O)(=O)c1ccccc1 | 10%
75 | COc1cccc(OCc2cc(C(=O)N3CCN(C(=O)c4ccco4)CC3)no2)c1 | 44.9% (active)
76 | CCOc1ccc(C(C(=O)NC2CCCC2)N(C(=O)c2snc(C(N)=O)c2N)C2CCCC2)cc1 (stereo not given) | -3%
77 | CCOc1ccc(CN2CCNC(=O)C2CC(=O)NCCCC2CCCC2)cc1 (stereo not given) | 16.3%
78 | O=C(Nn1cnc2ccccc2c1=O)c1ccccc1 | 18%
79 | Cc1ccc(Cl)cc1NC(=O)C1CCCN(c2cnccn2)C1 (stereo not given) | -5.58%
80 | O=C(NCCNc1ccc([N+](=O)[O-])cc1)c1cccc2c(Br)cccc12 | -5.64%
81 | CCc1nc2ccccc2c(C(=O)OC2CCCCC2=O)c1C (stereo not given) | 8.91%
82 | CCOc1ccccc1C(=O)NC1CC2CCCC(C1)N2Cc1ccccc1 (stereo not given) | -3.26%
83 | O=C(O)C1CCCN1C1=NS(=O)(=O)c2ccccc21 (stereo not given) | -4.57%
84 | C=CCN(c1ccccc1C(=O)NCC(=O)OCC)S(=O)(=O)c1ccc(C)cc1 | -3.9%
85 | O=C(/C=C/c1ccccc1)c1ccccc1O | 29.3% (active)
86 | Cc1ccc(-c2cn3cc([N+](=O)[O-])ccc3n2)cc1 | 92.8% (active)
87 | COc1ccc(C(=O)OCC(=O)NCC2CCCCC2)cc1S(=O)(=O)N1CCCc2ccccc21 | -2.88%
88 | O=C(Nc1ccc(NC(=O)c2ccco2)c(Cl)c1)c1cccc([N+](=O)[O-])c1 | 5.37%
89 | O=C(NCCc1ccco1)c1nn(Cc2ccccc2)c(=O)c2ccccc12 | 11.7% (active)
90 | COc1ccc(CNC(=O)C(Cc2ccccc2)n2cccc2)cc1 (stereo not given) | -3.21%
91 | COc1cc(CN2CC(C)CC(C)C2)cc([N+](=O)[O-])c1O (stereo not given) | -0.873%
92 | Oc1[nH]c2ccc(Br)cc2c1N=Nc1nn[nH]n1 | 1.76%
93 | CCCCCC(=O)NC(=S)NNC(=O)c1ccc([N+](=O)[O-])cc1 | 0.94%
94 | COc1ccc(CC(=O)Nc2c(C(N)=O)oc3ccccc23)cc1 | -1.28%
95 | Oc1ccc(N=Nc2nccs2)c(O)c1 | 38% (active)
